The values below come from PubChem BioAssay (NCATS).

As a reminder, the AC50 is the concentration giving half of the maximal activity seen.

The conditions of assay [1]: Ebola virus entry assay, green fluorescence channel.
The conditions of assay [2]: Ebola virus entry assay, blue channel fluorescence.
For assay [3] the following is noted: Ebola virus entry assay, ratio channel.
For assay [4] the following is noted: Ebola virus entry assay, green channel fluorescence.
The conditions of assay [5]: Ebola virus entry assay, reporter ratio channel; Channel type: primary.
For assay [6] the following is noted: Ebola virus entry assay, blue channel (ratio component).
Assay [7] is described as follows: qHTS assay for measurement of the activity of small molecule inhibitors on Zika virus induced Caspase-3 activity in human iPSC derived neural progenitor cells (hNPCs) (AID 1224857; active = well fitted curve in the direction sought with a large enough effect; an effect the other way counts as inactive or inconclusive; note: % of control where 0% means no effect; nearly all actives have a fitted effect of over 65% in size). The settings on record: hNPCs ZIKV-induced caspase-3/7, Caspase-Glo luminescence, 6 h; series mostly up to 45.7 µM. An outline of the steps: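 Quantitative HTS format: human iPSC neural progenitors, 1 h compound pretreatment, ZIKV 2 FFU/cell for 6 h at 37 C. Percent inhibition derived from luminescent caspase-3/7 signal between uninfected and infected controls.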
(In general: qHTS replaces the single test concentration by a dilution series.)

The nature of assay [8]: qHTS assay for measurement of the activity of small molecule inhibitors on Zika virus induced Caspase-3 activity in human astrocytoma cells (AID 1224859; active = well fitted curve in the direction sought with a large enough effect; an effect the other way counts as inactive or inconclusive;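 note: plate controls were ZIKV-infected untreated cells for no effect and uninfected cells for full effect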). Conditions: SNB-19 ZIKV-induced caspase-3/7, luminescence, 6 h; series mostly up to 45.7 µM. A digest of the protocol:
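Readout is luminescence from Caspase-Glo 3/7 added after a 6 h ZIKV infection (2 FFU/cell) of compound-pretreated (1 h) SNB-19 cells; data expressed as % inhibition versus uninfected and infected wells.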

The nature of assay [9]: qHTS assay to identify small molecule inhibitors of chordoma cells - UCH-1 (AID 1259355; active = well fitted curve in the direction sought with a large enough effect; an effect the other way counts as inactive or inconclusive; note: % is set by controls: 0 for no effect and ±100 for the full control effect; nearly all actives have a fitted effect of over 55% in size). Conditions: UCH-1 chordoma viability, CellTiter-Glo, 48 h, combination; series mostly up to 46.1 µM. A digest of the protocol: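 Seed 800 cells per well; incubate overnight at 37 C, 5% CO2. Add test compounds (15 concentrations), then the auranofin–topoisomerase-agent combination. Incubate 48hr, add CellTiter-Glo, wait 30min, read luminescence.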

A short description of assay [10]: qHTS assay to identify small molecule inhibitors of chordoma cells - UCH-2 (AID 1259356; active = well fitted curve in the direction sought with a large enough effect; an effect the other way counts as inactive or inconclusive; note: % is set by controls: 0 for no effect and ±100 for the full control effect). Conditions: UCH-2 chordoma viability, CellTiter-Glo ATP luminescence, 48 h; series mostly up to 46.1 µM.

Molecules are shown by their SMILES. Values without a mark were called inactive. Records with an inconclusive call do not appear. For some of these results: Entries with a potency or affinity are not part of this list. Activity calls are given as the source filed them. Unless noted, the rule behind the calls is not given here.
Throughout, for efficacy: 0% is about no effect.

Regarding `COc1ccc2c(C(=O)c3ccc(Cl)cc3)c(C)n(CC(=O)O)c2c1`, the efficacy in [1] is 38%. Further, the molecule was classed as inactive in [2], in assay [3], in assay [4], in [5], in assay [6] and in [8]. Besides, the Potency entry in assay [7] was “inactive”.

`Nc1ccccc1C(=O)OCC(O)CO` (stereo not given): the efficacy in assay [1] was -15.8%. Further, the molecule was called inactive in assay [2], in assay [3], in [4], in assay [5], in [6] and in assay [8]. The Potency result in assay [7] was “inactive”.

On to `CCS(=O)(=O)C(C)(C)S(=O)(=O)CC`, for which the efficacy in assay [1] was -10.5%. Further, the result in assay [2], in [3], in [4], in [5] and in [8] was inactive. For the same molecule, the Potency result in assay [7], in [9] and in [10] was “inactive” in each case.

As for `CCN(CC)CCOCCOC(=O)C1(c2ccccc2)CCCC1`, the efficacy in assay [1] was 62.4%. In addition, the AC50 in assay [2], in assay [3] and in assay [5] was 10 µM (active) each time.

As to `CN(C)C(=O)Oc1cc(OC(=O)N(C)C)cc(C(O)CNC(C)(C)C)c1` (stereo not given), the efficacy in assay [1] is 18.9%. The outcome in assay [2], in assay [3], in assay [4], in [5], in [6] and in assay [8] was inactive. In addition, the Potency result in assay [7] and in assay [10] was “inactive” in each case.

As to `CC(C)=CCN1CC[C@@]2(C)c3cc(O)ccc3C[C@@H]1[C@@H]2C`, the efficacy in assay [1] is 36%. For the same molecule, the AC50 in [2], in assay [3] and in assay [5] was 31.6 µM (active) in each case. The result in assay [4] and in assay [8] was inactive. Also, in [7], the Potency entry is “inactive”.

Consider `COc1cc(N)c(Cl)cc1C(=O)NC1CN2CCC1CC2` (stereo not given), for which the efficacy in assay [1] was -20.5%. Further, the result in [2], in assay [3], in [4], in assay [5] and in assay [6] was inactive. The Potency entry in assay [7], in [9] and in assay [10] was “inactive” throughout.

`CCc1cc(OC)c(C[C@H](C)N)cc1OC`: the efficacy in assay [1] is 38.5%. Also, the AC50 in [2] is 22.4 µM (active); in assay [3] it was 25.1 µM (active); in [5], 25.1 µM (active). For the same molecule, the molecule was classed as inactive in [4] and in assay [8]. Also, the Potency entry in [7] was “inactive”.

Regarding `CNC(=O)NC(O)C(Cl)(Cl)Cl` (stereo not given), the efficacy in assay [1] is -36.8%. The call in [2], in assay [3], in [4], in assay [5] and in [8] was inactive. In addition, the Potency entry in [7], in assay [9] and in [10] was “inactive” in each case.

As for `C[C@]12CC[C@H]3[C@@H](CCC4=CC(=O)CC[C@@H]43)[C@@H]1CC[C@@H]2O`, the efficacy in assay [1] was -8.66%. The outcome in assay [2], in [3], in assay [4], in assay [5] and in [8] was inactive. For the same molecule, in [7], the Potency result was “inactive”.

Turning to `CN(C)CCc1c[nH]c2ccccc12`, the efficacy in assay [1] is -12.4%. Also, the AC50 in assay [2] was 35.5 µM (active). In addition, the result in [3], in assay [4], in [5] and in assay [8] was inactive. In addition, in assay [7], the Potency entry was “inactive”.

As to `Cc1ncc2n1-c1ccc(Cl)cc1C(c1ccccc1F)=NC2`, the efficacy in assay [1] was -12%. Besides, the call in assay [2], in [3], in assay [4], in assay [5], in assay [6] and in assay [8] was inactive. Further, the Potency entry in [9] and in [10] was “inactive” throughout.

As for `CCN1C(=O)c2ccccc2C1Nc1ccc(OCCN2CCCCC2)cc1` (stereo not given), the efficacy in [1] was 33.9%. In addition, the results for the AC50 in assay [2], in assay [3] and in assay [5] were 12.6 µM (active), 15.8 µM (active) and 15.8 µM (active), respectively.

For the molecule `CCN1CCCC1CNC(=O)C(O)(c1ccccc1)c1ccccc1` (stereo not given), the efficacy in assay [1] is 28.7%. The AC50 in assay [2] is 15.8 µM (active); in [3] it was 20 µM (active); in assay [5], 20 µM (active). Besides, the molecule was called inactive in [4] and in assay [8]. Moreover, the Potency result in assay [7] is “inactive”.

For the molecule `CN1CCc2cc(Cl)c(O)cc2[C@H]2c3ccccc3CC[C@@H]21`, in assay [1], the efficacy is 24%. In addition, the AC50 is 25.1 µM (active) in [2], 17.8 µM (active) in assay [3] and 17.8 µM (active) in [5]. Moreover, the outcome in assay [4] and in assay [8] was inactive. Further, the Potency entry in assay [7], in assay [9] and in assay [10] was “inactive” throughout.

`CN1C(=O)CN=C(c2ccccc2)c2cc(Cl)ccc21`: the efficacy in [1] was -37.3%. Further, the half-maximal activity concentration (AC50) was 25.1 µM (active) in assay [2] and 35.5 µM (active) in assay [5]. In addition, the result in assay [3], in assay [4] and in [8] was inactive. The Potency result in assay [7] is “inactive”.

Consider `CCC1(CC)C(=O)NC(=O)NC1=O`, for which the efficacy in assay [1] is -16.1%. Moreover, the result in assay [2], in assay [3], in assay [4], in assay [5] and in assay [8] was inactive. In addition, the Potency entry in [7], in assay [9] and in assay [10] was “inactive” throughout.

For the molecule `Sc1ccccc1Cl`, in [1], the efficacy is 41.3%. For the same molecule, the outcome in assay [2], in assay [3], in [4], in assay [5] and in [8] was inactive. For the same molecule, the Potency result in [7] is “inactive”.

In the case of `NC1(c2ccccc2)CCCCC1`, the efficacy in assay [1] is 44.3%. For the same molecule, the AC50 in assay [2] was 35.5 µM (active); in [3] it was 31.6 µM (active); in [5], 31.6 µM (active). The molecule was classed as inactive in assay [4] and in [8]. For the same molecule, in assay [7], the Potency entry was “inactive”.

With `CN(C)C(=S)SSC(=S)N(C)C`, the efficacy in assay [1] was -47%. Moreover, the AC50 in [2], in [3] and in [5] was 1.26 µM (active) in each case. Further, the molecule was called inactive in assay [4] and in assay [8]. Further, the Potency result in assay [10] is “inactive”.

As to `COc1ccc(OC)c(CC(C)N)c1` (stereo not given), the efficacy in [1] is 40.3%. The AC50 in [2] and in [5] was 31.6 µM (active) in each case. Also, the outcome in [3], in [4] and in [8] was inactive. In addition, the Potency result in assay [7] was “inactive”.

Take `Nc1ccc(Cl)cc1C(=O)c1ccccc1F`: the efficacy in assay [1] was -39%. Also, the AC50 in [2] and in assay [5] was 31.6 µM (active) throughout. The outcome in assay [3], in assay [4] and in assay [8] was inactive. Besides, the Potency result in assay [7] was “inactive”.

In the case of `O=C(CBr)Nc1ccc(Cl)cc1C(=O)c1ccccc1F`, the efficacy in [1] was 28%. The AC50 in assay [2], in assay [3] and in assay [5] was 17.8 µM (active) in each case. In addition, the molecule was classed as inactive in assay [4] and in assay [8]. For the same molecule, the Potency entry in [7] is “inactive”.

Take `CN(C(=O)CN(CCO)CC(=O)N(C)C(C)(C)Cc1ccccc1)C(C)(C)Cc1ccccc1`: in assay [1], the efficacy is 43.4%. Also, the AC50 in assay [2] was 7.94 µM (active); in [3] it was 5.62 µM (active); in [5] it was 5.62 µM (active).
